Data taken from PubChem BioAssay (NCI).
This is part of a sample that, as a whole, favours compounds with a hit. Of some 83,000 tested, about 20% had one in any assay.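 Assay: single dose, 48 h. Readout: percent growth (0 = no net growth; negative = cell death). Active: <10.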 Active and inactive are the calls of the source.

What was measured:
Assay in all cases: NCI-60 one-dose screen, 48 h (100 = growth as untreated, 0 = no growth, -100 = all killed)
Conditions in all cases: 10 µM unless noted
[1] = tested on: HCT-15 colon
[2] = tested on: HT29 colon
[3] = tested on: SNB-19 CNS
[4] = tested on: U251 CNS
[5] = tested on: PC-3 prostate
[6] = tested on: SK-MEL-5 melanoma
[7] = tested on: UACC-62 melanoma
[8] = tested on: LOX IMVI melanoma
[9] = tested on: SK-MEL-28 melanoma
[10] = tested on: SK-MEL-2 melanoma
[11] = tested on: EKVX NSCLC
[12] = tested on: SN12C renal
[13] = tested on: UO-31 renal
[14] = tested on: TK-10 renal
[15] = tested on: ACHN renal
[16] = tested on: CAKI-1 renal
[17] = tested on: A498 renal
[18] = tested on: CCRF-CEM leukemia
[19] = tested on: MOLT-4 leukemia

Measured: growth

CC(C)C1=CC2=C(C=O)C[C@@H]3[C@](C)(CCC[C@@]3(C)C(=O)OCC#CCN3CCCC3)[C@H]2CC1
inactive: [1] 60.9% | [2] 18.5% | [3] 85.2% | [4] 56.1% | [5] 54.9% | [6] 65.1% | [7] 77.4% | [8] 91.9% | [9] 96.8% | [10] 94% | [11] 98.2% | [12] 83.7% | [13] 61.6% | [14] 93.6% | [15] 97.3% | [16] 105% | [17] 88.6% | [18] 63.9% | [19] 66.9%

O=C(O)c1cn(C2CC2)c2cc(N3CCN(C(=O)/C=C/c4ccc(Cl)cc4)CC3)c(F)cc2c1=O
active: [13] -62.8%
inactive: [1] 51.6% | [2] 82.1% | [3] 82.8% | [4] 77.7% | [5] 72.6% | [6] 64.8% | [7] 61.7% | [8] 22% | [9] 66.5% | [10] 98.8% | [11] 80.4% | [12] 70.5% | [14] 105% | [15] 76.7% | [16] 73.8% | [17] 29% | [18] 64.8% | [19] 57.8%

COc1ccc(/C=C\c2cc(OC)c(OC)c(OC)c2)cc1OC(=O)c1cccc(Cn2cc(CCOC(=O)c3cccc(Cn4nnc5c4C(=O)c4ccccc4C5=O)c3)nn2)c1
active: [6] -28.8% | [17] -4.1% | [18] 8.91%
inactive: [1] 10.5% | [2] 12.2% | [3] 28.6% | [4] 23.8% | [5] 22.8% | [7] 45.7% | [8] 21.2% | [9] 58% | [10] 50.9% | [11] 58.3% | [12] 18.9% | [13] 36.6% | [14] 76.4% | [15] 17.2% | [16] 31.2% | [19] 20.7%

c1cc(C2=N[C@@H]3c4ccccc4C[C@@H]3O2)nc(C2=N[C@@H]3c4ccccc4C[C@@H]3O2)c1
inactive: [1] 94.7% | [2] 105% | [3] 97.7% | [4] 101% | [5] 98.3% | [6] 102% | [7] 102% | [8] 97% | [9] 108% | [10] 103% | [11] 89.4% | [12] 97% | [13] 94.6% | [14] 101% | [15] 102% | [16] 92.4% | [17] 102% | [18] 102% | [19] 106%

COc1ccc(Cn2cc3c(c2-c2cc(OC)c(OC)c(OC)c2)CCc2cnoc2-3)cc1
inactive: [1] 17.5% | [2] 11% | [3] 44.3% | [4] 29.3% | [5] 25.7% | [6] 17% | [7] 40.5% | [8] 38.1% | [9] 45% | [10] 42.8% | [11] 34.8% | [12] 34.6% | [13] 30.4% | [14] 73.8% | [15] 33.1% | [16] 21.2% | [18] 12.9% | [19] 23.3%
active: [17] 3.83%

Cc1ccc2[nH]c(=O)c3c(c2c1)Oc1ncn2nc(-c4ccco4)nc2c1C3c1ccc(Cl)cc1 (centres undefined)
inactive: [1] 91.6% | [2] 101% | [3] 88.2% | [4] 97.7% | [5] 93.7% | [6] 99% | [7] 101% | [8] 90.4% | [9] 103% | [10] 95.6% | [11] 90.9% | [12] 96.2% | [13] 84.9% | [14] 107% | [15] 94.6% | [16] 91.9% | [17] 96.8% | [18] 97.4% | [19] 103%

CCN(CC)CCC(CNc1ccnc2cc(Cl)ccc12)c1ccc(Cl)cc1 (centres undefined)
inactive: [3] 10.7% | [5] 36.9% | [11] 67.4% | [12] 42.2%
active: [1] -9.14% | [2] -4.66% | [4] -61% | [6] -96.3% | [7] -74.5% | [8] -1.91% | [9] -91.8% | [10] -75.7% | [13] -84.7% | [14] -8.87% | [15] -74.5% | [16] -40.3% | [17] 0.939% | [18] 3.11% | [19] 7.05%

C=C1CC2(OC1=O)C(=O)N(CCCN1C(=O)C3(CC(=C)C(=O)O3)c3ccccc31)c1ccccc12 (centres undefined)
active: [1] -28.1% | [2] -51.5% | [8] -82.8% | [9] -13.8% | [12] -38.6% | [13] -39.3% | [14] -9.34% | [15] -17.9% | [16] -7.27% | [18] -13.8% | [19] 1.03%
inactive: [3] 76.6% | [4] 45.4% | [5] 51.3% | [6] 74.4% | [7] 23.2% | [10] 52.8% | [11] 69.9% | [17] 70.4%

O=C(NCCNc1nccc(-n2ccc3cccnc32)n1)c1ccc(C(F)(F)F)cc1
inactive: [1] 104% | [2] 113% | [3] 104% | [4] 99.8% | [5] 102% | [6] 101% | [7] 94.6% | [8] 99.4% | [9] 105% | [10] 108% | [11] 94.2% | [12] 98.7% | [13] 84% | [14] 134% | [15] 97.6% | [16] 87.6% | [17] 108% | [18] 101% | [19] 104%

CC(C)(C)n1cc(-c2ccnc(NCCCNS(=O)(=O)c3cccc(F)c3)c2)c(-c2cccc(O)c2)n1
active: [1] -7.15% | [8] -71.1%
inactive: [2] 12.6% | [3] 75.7% | [4] 49.9% | [5] 32.9% | [6] 26.1% | [7] 64.5% | [9] 47.2% | [10] 61% | [11] 51.5% | [12] 59.7% | [13] 57.8% | [14] 97.9% | [15] 51.7% | [16] 56.2% | [17] 51.9% | [18] 39.6% | [19] 33.4%

CC(=O)Oc1csc(N(C(C)=O)c2cc(C(=O)O)cc(C(=O)O)c2)n1
active: [5] -100% | [18] 1.74%
inactive: [1] 92.8% | [2] 104% | [3] 97.2% | [4] 88.5% | [6] 94% | [7] 94.2% | [8] 90.2% | [9] 106% | [10] 106% | [11] 76.2% | [12] 98.8% | [13] 92.7% | [14] 105% | [15] 104% | [16] 101% | [17] 70.5% | [19] 109%

FC(F)(F)c1cccc(-c2cn3c(ccc4ccccc43)n2)c1
inactive: [1] 90.9% | [2] 102% | [3] 100% | [4] 86.9% | [5] 83% | [6] 92.4% | [7] 79.9% | [8] 90.1% | [9] 115% | [10] 102% | [11] 85.4% | [12] 97% | [13] 68.1% | [14] 122% | [15] 90.3% | [16] 71.4% | [17] 94.9% | [18] 105% | [19] 104%

COc1ccc(Nc2[nH]n3c(=O)cc(C)nc3c2C(N)=O)c(OC)c1
inactive: [1] 102% | [2] 92.2% | [3] 96% | [4] 94.1% | [5] 99.7% | [6] 98.1% | [7] 84% | [8] 95.6% | [9] 109% | [10] 94% | [11] 101% | [12] 96.6% | [13] 87.5% | [14] 88.2% | [15] 96.8% | [16] 90.2% | [17] 86.1% | [18] 101% | [19] 116%

CCCCN(CCCC)C(=O)CC
inactive: [1] 101% | [2] 110% | [3] 114% | [4] 120% | [5] 98.2% | [6] 103% | [7] 106% | [8] 104% | [9] 114% | [10] 112% | [11] 105% | [12] 109% | [13] 99.5% | [14] 114% | [15] 112% | [16] 109% | [17] 97.7% | [18] 96.8% | [19] 97.8%

COc1ccc2[nH]c(=O)c(/C=N/Nc3nc(-c4ccccc4)cs3)c(O)c2c1
inactive: [1] 20.5% | [2] 70.2% | [3] 75.4% | [4] 44.3% | [5] 58.9% | [6] 65.2% | [7] 62.7% | [8] 60% | [9] 76% | [10] 83.1% | [11] 53.8% | [12] 73.8% | [13] 42.5% | [14] 90.2% | [15] 48.6% | [16] 43.7% | [17] 94.9% | [18] 26.5% | [19] 35.2%

COc1cc(/C=N\NC(=O)CN2CCN(c3cc4c(cc3F)c(=O)c(C(=O)N/N=C/c3cc(OC)c(OC)c(OC)c3)cn4C3CC3)CC2)cc(OC)c1OC
inactive: [1] 101% | [3] 19.1% | [11] 55.2% | [13] 71.8% | [14] 64.2% | [15] 93.7% | [16] 77.7% | [17] 46.6%
active: [2] 4.47% | [4] 2.13% | [5] -19.8% | [6] -15.4% | [7] -34.7% | [8] -67.1% | [9] -11.6% | [10] -26.2% | [12] -25.8% | [18] 4.32% | [19] 0.748%
